Measurements: PubChem BioAssay (Tox21)
Results filed as inconclusive are left out. Where a call stands in place of a potency, no number is given. Values without a mark were called inactive. Active and inactive are the calls of the source. The call rests on the fitted dose curve.

experiment: p53 small molecule agonists, cell-based qHTS assay with rat liver microsomes: qHTS cell viability counter screen (AID 1963580); conditions: p53RE-bla HCT-116 + rat microsomes, ATP viability, 16 h; series mostly up to 66 µM; further: nearly all actives have a fitted effect of over 45% in size
In short: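 After the beta-lactamase ratio was read, CellTiter-Glo was added to the same wells and luminescence measured at 30 min; cells had been treated 16 h at 37 C with compounds, rat liver microsomes and NADPH (0.5 mg/mL final each).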
Potency means the concentration at half of the fitted maximal effect.

Row | Structure (SMILES) | Potency | activity change, negative = cytotoxicity
1 | CC[N+](C)(CC)CCOC(=O)C1c2ccccc2Oc2ccccc21 | inactive | –
2 | C/C=C1/C(=O)C[C@H]2[C@@H]3CCC4=CC(=O)CC[C@]4(C)[C@H]3CC[C@]12C | inactive | –
3 | O=C(NN1CCCC1)NS(=O)(=O)c1ccc(Cl)cc1 | inactive | –
4 | CCCNCCC | inactive | –
5 | O=C1CC[C@@H](C(=O)O)N1 | inactive | –
6 | C1C2OC2C2C1C1CC2C2OC12 (stereo not given) | inactive | –
7 | Cc1ccc(C#N)cc1 | inactive | –
8 | CC[C@@]1(c2ccccc2)NC(=O)N(C)C1=O | inactive | –
9 | CC[C@H]1O[C@]2(CC[C@@H]1C)C[C@@H]1C[C@@H](C/C=C(\C)C[C@@H](C)/C=C/C=C3\CO[C@@H]4[C@H](O)C(C)=C[C@@H](C(=O)O1)[C@]34O)O2 | inactive | –
10 | O=CNc1ccccc1 | inactive | –
11 | FC(F)(Cl)C(F)(Cl)Cl | inactive | –
12 | CCN(C(=O)N(CC)c1ccccc1)c1ccccc1 | inactive | –
13 | CCCCCC/C=C/C=O | inactive | –
14 | CCCCCCCCCCO[C@@H]1O[C@H](CO)[C@@H](O)[C@H](O)[C@H]1O | inactive | –
15 | CC(C)COC(=O)CCCCC(=O)OCC(C)C | inactive | –
16 | CCOc1ccc(NC(=O)CC(C)=O)cc1 | inactive | –
17 | CCOC(=O)CC(=O)c1ccccc1 | inactive | –
18 | NCCCC(N)(C(=O)O)C(F)F (stereo not given) | inactive | –
19 | Cc1ccccc1Br | inactive | –
20 | CCCCCCCCS(=O)(=O)O | inactive | –

Row | Structure (SMILES) | Potency | activity change, negative = cytotoxicity
21 | CCOC(=O)[C@@](C)(N)Cc1ccc(O)c(O)c1 | inactive | –
22 | CC1(C)SC(C)(C)SC(C)(C)S1 | inactive | –
23 | NCCCCCCNCCCCCCN | inactive | –
24 | CCN(CC)CCNC(C(=O)OCCC(C)C)c1ccccc1 (stereo not given) | inactive | –
25 | Oc1cc2ccccc2c2ccccc12 | 6.46 µM (active) | –
26 | CCCCCCC(C)Nc1ccc(Nc2ccccc2)cc1 (stereo not given) | inactive | –
27 | CCCCCCCCCCCCCOC(=O)CCSCCC(=O)OCCCCCCCCCCCCC | – | -0.0386% [at 13.5 µM]
28 | CC(C)(C)C(=O)CCc1ccc(Cl)cc1 | inactive | –
29 | CC(C)COC(=O)COc1ccc(Cl)cc1Cl | inactive | –
30 | C=C(C)c1cccc(C(=C)C)c1 | inactive | –
31 | CC(C)(C)C1CCCCC1=O (stereo not given) | inactive | –
32 | COC(=O)CC(=O)C(C)(C)C | inactive | –
33 | CC(C)NCC(O)c1cc(O)cc(O)c1 (stereo not given) | inactive | –
34 | O=C=NCC1CCCC(CN=C=O)C1 (stereo not given) | inactive | –
35 | NNc1nc(-c2ccccc2)cs1 | inactive | –
36 | O=Cc1cc(O)ccc1Br | inactive | –
37 | Cc1ccc(C)c([N+](=O)[O-])c1 | inactive | –
38 | CCN(CC)C(=O)c1ccc(O)c(OC)c1 | inactive | –
39 | Cc1cccc(NC(=S)N(C)C)c1 | inactive | –
40 | COc1ccc(OC)c(Cl)c1 | inactive | –
